Spn MK inh: inhibitors of Streptococcus pneumoniae mevalonate kinase; purified MK, PK/LDH-coupled NADH absorbance 340 nm; inhibition, % at 10 µM; hit rate 0.48% among 65,000; AID 555;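 active = ranked among the strongest by inhibition in the single 10 µM screen, a fixed top-ranked set picked for dose follow-up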
A340 absorber: absorbance at 340 nm | compound absorbance at 340 nm, fold over control | fold change at 10 µM | AID 708 | 65,000 tested, under 10 active;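 active = at 10 µM dose, initial 340 nm absorbance at least 2 fold that of control wells; inactive = change under 2 fold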;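 note: initial absorbance extrapolated from kinetic A340 decline of NADH oxidation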
Spn DPM-DC inh: inhibitors of Streptococcus pneumoniae diphosphomevalonate decarboxylase; purified DPM-DC, PK/LDH coupled NADH fluorescence; calls only at 10 µM; hit rate 0.49% among 65,000;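 active = the 320 compounds with the highest percent inhibition in the single-dose primary screen, excluding strongly autofluorescent ones, cut at about 32% in these data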;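 note: kinetic rate of NADH fluorescence loss reporting ADP formed by the decarboxylase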
NADH coupling: inhibitors of enzymes used to reach an NAD/NADH endpoint | coupled PK/LDH NADH assays, four targets | IC50, µM (doses to about 10 µM) | hit rate 0.02% among 65,000 | AID 774;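 active = single-dose screening hits from any of four coupled enzyme assays that gave an IC50 when retested across doses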;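 note: the DPM-DC format reads NADH fluorescence rather than 340 nm absorbance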
Spn PMK inh: blocks S. pneumoniae phosphomevalonate kinase; purified PMK, PK/LDH-coupled NADH absorbance 340 nm; inhibition, % at 10 µM; hit rate 0.49% among 65,000;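 active = top-ranked compounds by inhibition in the single 10 µM screen, taking a fixed number of the strongest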
Fluor 339 460: intrinsic fluorescence of library compounds, ex339/em460 – biochemical, MLSMR library, data from DPM-DC assay, artefact control, profiling panel; hit rate 5.5% among 65,000; AID 709; compound autofluorescence, ex339/em460 nm, NADH buffer; hits give high values; 1 = no-compound wells, NADH background; fluorescence fold increase at 10 µM;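 active = at 10 µM, mean starting fluorescence two-fold or more over control wells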;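 note: signal is the first read of a kinetic run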
A number is an active result; . = inactive; / = not tested or not shown; + = active, no number. Only some compounds are listed: those with a hit (about 6.5% of all), similar ones and a draw of the others.

SMILES	Spn MK inh	A340 absorber	Spn DPM-DC inh	NADH coupling	Spn PMK inh	Fluor 339 460
COC(=O)C1=CN(C2CC2)C=C(C(=O)OC)C1c1ccc(C(=O)OC)cc1	.	.	/	.	.	2.1
N#Cc1ccc(NC(=O)c2cc3cc4c5c(c3oc2=N)CCCN5CCC4)cc1	.	.	.	.	.	.
Cc1cc(NC(=O)CN2CCN(c3ccccc3F)CC2)nc2c1c(=O)oc1ccccc12	.	.	.	.	.	.
O=C1CSc2ccc(C(=O)N3CCN(c4ccccn4)CC3)cc2N1	.	.	.	.	.	.
O=C(Nc1cnn(C23CC4CC(CC(C4)C2)C3)c1)c1cnn2c(C(F)(F)F)cc(-c3ccco3)nc12	.	.	.	.	.	.
O=C1c2ccccc2C(O)N1Cc1ccco1 (stereo not drawn)	.	.	.	.	.	.
CCc1ccc2[nH]c(=O)c(CN(Cc3ccco3)S(=O)(=O)c3ccc4c(c3)OCCO4)cc2c1	.	.	.	.	.	.
COC(=O)C1=CN(CC2CCCO2)C=C(C(=O)OC)C1c1ccsc1 (stereo not drawn)	.	.	/	.	.	2.14
O=C(CSc1ccc2nnc(-c3ccc(F)cc3)n2n1)N1CCCCC1	.	.	.	.	.	.
Cn1nnnc1Sc1ncnc2scc(-c3ccc(F)cc3)c12	.	.	.	.	29	.
CCOc1ccc2[nH]c(=O)c(CN(CCO)C(=O)c3ccc(Br)cc3)cc2c1	.	.	.	.	42	2.6
COc1ccc2oc(=O)c(-c3nnc(NCc4ccco4)s3)cc2c1	.	.	.	.	.	.
O=C(c1ccco1)N1CCN(C(c2ccccn2)c2nnnn2C2CCCC2)CC1 (stereo not drawn)	.	.	.	.	.	.
Cc1nnc(C)c2c(C)n(C(C)c3ccccc3)c(C)c12 (stereo not drawn)	.	.	.	.	.	2.1
O=C(CSc1oc(-c2ccco2)nc1S(=O)(=O)c1ccc(Cl)cc1)NCC1CCCO1 (stereo not drawn)	.	.	.	.	.	.
Cn1c(-c2ccc(N)cc2)nc2ccccc21	.	.	+	.	.	3.9
O=C(c1cc2nc(-c3ccco3)cc(C(F)(F)F)n2n1)N1CCc2ccccc2C1	.	.	/	.	30	2.2
CCn1c(=NC(=O)c2ccc(S(=O)(=O)N3CCOCC3)cc2)sc2cccc(OC)c21	.	.	/	.	.	4.68
Cn1c(CCNC(=O)c2ccccc2F)nnc1SCc1nc2ccccc2c(=O)[nH]1	.	.	.	.	.	.
N#CCSc1nnc(C2CCCCC2)n1Cc1ccccc1	.	.	.	.	.	.
Cc1cc(C)c2c(n1)nn1c(N3CCN(c4ccccc4C)CC3)cc(C)nc21	.	.	/	.	.	2.8
CCOCC(=O)Nc1ccc(-c2cn3cccnc3n2)cc1	.	.	/	.	.	5.17
CC(C)(C)n1nnnc1C(c1cc2cc3c(cc2[nH]c1=O)OCO3)N1CCN(c2ccccc2)CC1 (stereo not drawn)	.	.	+	.	.	3
C=C(Cl)COc1ccc2c(C)cc(=O)oc2c1	.	.	.	.	.	.
COc1cccc(CN2CCN(C(=O)c3cccc(F)c3)CC2)c1	51	.	.	.	.	.
SMILES	Spn MK inh	A340 absorber	Spn DPM-DC inh	NADH coupling	Spn PMK inh	Fluor 339 460
O=C(NCc1cccnc1)c1cccc(S(=O)(=O)N2CCCCC2)c1	.	.	.	.	.	.
CCCCNC(=O)CSc1nc2ccc(N3CCOCC3)cc2c(=O)n1CCc1ccccc1	.	.	.	.	.	2.3
CNC(=O)c1cc2c(=O)n3cc(C)ccc3nc2n(C(C)C)c1=N	.	.	/	.	.	5
CCOC(=O)c1cnn2c(C(F)(F)F)cc(-c3ccco3)nc12	.	.	/	.	.	4.33
O=C1NC(c2ccc3c(c2)OCO3)Oc2ccccc21 (stereo not drawn)	.	.	.	.	.	.
O=C(CN1CCN(c2ccccc2F)CC1)c1ccc2cc[nH]c2c1	.	.	/	.	.	2.15
COc1ccccc1C(=O)N1CCN(c2ccccn2)CC1	.	.	.	.	.	.
CCCCn1c2nc3ccccc3nc2c2c(=N)oc(C)nc21	.	.	/	.	.	2.2
CC1CN(c2oc(-c3ccco3)nc2C#N)CC(C)O1 (stereo not drawn)	.	.	/	.	.	3.8
Cc1ccc(-c2noc(CN3CCC(C(N)=O)CC3)n2)cc1	.	.	.	.	.	.
COc1ccc(OC)c(NC(=O)C2CCCN(S(=O)(=O)c3cccc4cccnc34)C2)c1 (stereo not drawn)	.	.	.	.	.	.
Cc1ccc(OCCNC(=O)c2ccccc2N)cc1	.	.	/	.	.	2.1
O=C(COC(=O)c1ccc(NS(=O)(=O)c2ccc3c(c2)OCCO3)cc1)NCC1CCCO1 (stereo not drawn)	.	.	.	.	.	.
CCOc1ccc(CN2CCN(c3cc(C)nc4c5c(C)cc(C)nc5nn34)CC2)cc1	.	.	/	.	.	3.1
O=c1c2cc(N3CCOCC3)ccc2[nH]c(=S)n1CCCN1CCCC1	.	.	.	.	.	.
CCOc1cc2c(C#N)c(N3CCOCC3)nc(N)c2c(N)n1	.	.	/	.	.	5.12
O=C(NC1CCCC1)c1ccc2nc[nH]c2c1	.	.	.	.	.	.
CCc1nnc(NC(=O)CSc2nnc(Cc3cccn3C)n2C)s1	.	.	.	.	28.0	.
C=CCn1c(SCc2nc3ccccc3c(=O)[nH]2)nnc1-c1cc2cc(Cl)ccc2o1	.	.	.	.	.	2.1
COc1ccccc1NC(=O)CSc1nc(O)cc(=O)n1-c1ccccc1OC	.	.	+	.	.	.
CCOC(=O)C1=C(C)Nc2ncnn2C1c1ccccc1F (stereo not drawn)	.	.	.	.	.	.
Cn1nnnc1Sc1ncnc2scc(-c3ccccc3)c12	.	.	.	.	.	.
C/C=C(\C)CN1CCN(c2ccccc2F)CC1	51.0	.	.	.	.	.
CCOC(=O)C(C)Oc1ccc2c(C)cc(=O)oc2c1C(C)=O (stereo not drawn)	.	.	.	.	.	.
Cc1cc(C)n2nc(NCc3cccc(Br)c3)nc2n1	.	.	/	.	.	3.6
CC1=CC(C)(C)Nc2ccccc21	.	.	.	.	.	2.52
CCN(CC)S(=O)(=O)c1ccc(Oc2cccc(C(C)=O)c2)nc1	.	.	.	.	.	.
O=C(c1cc2ccccc2oc1=O)N1CCCN(C(=O)c2cc3ccccc3oc2=O)CC1	.	.	.	.	.	.
COCCN1C=C(C(=O)OC)C(c2cc3c(cc2Br)OCO3)C(C(=O)OC)=C1	.	.	.	.	.	.
CC(Sc1ccc2nnc(-c3ccc(F)cc3)n2n1)C(=O)O (stereo not drawn)	.	.	.	.	.	.
